# PubChem BioAssay (NCATS)
# Records with an inconclusive call do not appear. A call without a number means that no potency is given here. A number with no mark means an inactive call. The source made the active and inactive calls. Calls follow the shape of the dose curve; as a rule, active = well fitted curve in the direction sought with a large enough effect; inconclusive = small, poorly fitted or top-dose-only effect, or another doubt; inactive = no such curve, though single readings can be large; an effect the other way counts as inactive or inconclusive.
# Assays:
# [1] = target: N-terminal Xaa-Pro-Lys N-methyltransferase 1 (Homo sapiens) (UniProt Q9BV86); test: qHTS Assay for Inhibitors of N-terminal methyltransferase 1 (NTMT1): LOPAC validation of the NTMT1 SAHH-coupled ThioGlo3 Assay (AID 1347143);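 also: SAH from peptide methylation measured as thiol fluorescence via SAHH coupling and ThioGlo3; nearly all actives have a fitted effect of over 70% in size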; also: potency is read from the fitted curve at half-maximal effect
# Method in brief: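 Recombinant human NTMT1 (125nM) was pre-incubated 1 min at room temperature with compounds over a concentration range, then a mix of 100uM SAM, 10uM SAHH and 15uM ThioGlo3 (concentrations in added reagent) was added. ThioGlo3 fluorescence (ex 340/em 450nm) after 30 min was normalized to the initial reading.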
# [2] = system: Zika virus NS2B-NS3 protease (unlinked); test: Optimization of GU AMC qHTS for Zika virus inhibitors: Unlinked NS2B-NS3 protease assay (AID 1347151); also: series mostly up to about 52 µM; nearly all actives have a fitted effect of over 80% in size
# Method in brief: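 Fluorescence gain (340/450 nm) over 15 min at room temperature, ~20% conversion, gave percent inhibition fitted to a 4-parameter Hill equation; enzyme was unlinked NS2B-NS3 (25 nM final), pH 8.0 Tris buffer.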
# [3] = system: Zika virus NS2B-NS3 protease; test: Primary screen GU AMC qHTS for Zika virus inhibitors (AID 1347154); also: nearly all actives have a fitted effect of over 70% in size
# Method in brief: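 Unlinked Zika NS2B hydrophilic domain–NS3 protease complex at 25 nM in 10 mM Tris-HCl pH 8.0, 0.01% Tween 20, with an AMC peptide substrate. Fluorescence change (340/450 nm) over 15 min at room temperature, normalized to controls, fitted to 4-parameter Hill.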
# [4] = system: Zika virus NS2B-NS3 protease (linked construct); test: Confirmatory screen NINDS AMC qHTS for Zika virus inhibitors (AID 1347152); also: top concentration of the series differs between compounds; nearly all actives have a fitted effect of over 70% in size
# Method in brief: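 IC50s from 4-parameter Hill fits of percent inhibition, based on AMC fluorescence gain (340/450 nm) over 15 min with 10 microM Bz-Nle-KRR-AMC. Enzyme: 1 nM linked NS2B-NS3 in Tris-HCl pH 8.0; 15-min compound preincubation.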
# [5] = system: Zika virus NS2B-NS3 protease (unlinked complex); test: Confirmatory screen GU AMC qHTS for Zika virus inhibitors (AID 1347153); also: nearly all actives have a fitted effect of over 70% in size
# Method in brief: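 Unlinked enzyme 25 nM, Tris pH 8.0/0.01% Tween 20; cpd 15 min RT, dark; + AMC substrate 10 µM (Km 18.3 µM); 340/450 nm read at t0 and 15 min; % inhibition → 4-param fit.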
# Sequence of N-terminal Xaa-Pro-Lys N-methyltransferase 1 (Homo sapiens) (Q9BV86 whole entry, looked up): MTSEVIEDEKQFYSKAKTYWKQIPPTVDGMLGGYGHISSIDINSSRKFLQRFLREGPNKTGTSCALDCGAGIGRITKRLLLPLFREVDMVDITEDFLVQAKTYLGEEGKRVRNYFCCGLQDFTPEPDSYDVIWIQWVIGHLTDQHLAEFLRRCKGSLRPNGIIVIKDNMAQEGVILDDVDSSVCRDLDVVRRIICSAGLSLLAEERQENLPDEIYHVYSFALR
Compound,Potency [1],Potency [2],outcome [3],outcome [4],outcome [5]
CN(C)CCN(Cc1cccs1)c1ccccn1,inactive,inactive,inactive,,
Brc1c(NC2=NCCN2)ccc2nccnc12,50.1 µM (active),inactive,inactive,,
Cc1nc2sccn2c(=O)c1CCN1CCC(=C(c2ccc(F)cc2)c2ccc(F)cc2)CC1,inactive,,inactive,inactive,inactive
COCCCC/C(=N\OCCN)c1ccc(C(F)(F)F)cc1,inactive,inactive,inactive,,
CCN(CC)CCNC(=O)c1ccc(NC(C)=O)cc1,inactive,inactive,inactive,,
CCN(CC)CCNC(=O)c1cc(S(C)(=O)=O)ccc1OC,inactive,inactive,inactive,,
OCCN1CCN(CCCN2c3ccccc3C=Cc3ccccc32)CC1,,inactive,inactive,,
COc1ccc([C@@H]2Sc3ccccc3N(CCN(C)C)C(=O)[C@@H]2OC(C)=O)cc1,inactive,inactive,inactive,,
CN(C)CC/C=C1\c2ccccc2COc2ccccc21,inactive,inactive,inactive,,
CN(C)[C@@H]1C(=O)C(C(N)=O)=C(O)[C@@]2(O)C(=O)C3=C(O)c4c(O)ccc(Cl)c4[C@@H](O)[C@H]3C[C@@H]12,56.2 µM (active),inactive,inactive,,
CO[C@@]1(NC(=O)CSCC#N)C(=O)N2C(C(=O)O)=C(CSc3nnnn3C)CS[C@@H]21,inactive,inactive,inactive,,
NC(=O)c1ncn([C@@H]2O[C@H](CO)[C@@H](O)[C@H]2O)c1O,inactive,inactive,inactive,,
CSc1ccc(C(=O)c2[nH]c(=O)[nH]c2C)cc1,,inactive,,,
CCCCNc1ccc(C(=O)OCCN(C)C)cc1,,inactive,inactive,,
CCN(CC)CC(=O)Nc1c(C)cccc1C,inactive,inactive,inactive,,
NC(N)=N/N=C/c1c(Cl)cccc1Cl,inactive,inactive,inactive,,
CNC1(C)C2CCC(C2)C1(C)C (stereo unspecified),inactive,inactive,inactive,,
CCCCCCCC/C=C\CCCCCCCC(=O)NCc1ccc(O)c(OC)c1,inactive,,inactive,,
NS(=O)(=O)c1cc2c(cc1Cl)NC(C1CC3C=CC1C3)NS2(=O)=O (stereo unspecified),inactive,inactive,inactive,,
CCN1CCC[C@H]1CNC(=O)c1c(O)c(Cl)cc(Cl)c1OC,50.1 µM (active),,inactive,,
Nc1ncn([C@@H]2O[C@H](CO)[C@@H](O)[C@H]2O)c(=O)n1,inactive,inactive,inactive,,
O=C(O)CCCCCCCC(=O)O,inactive,inactive,inactive,,
